Inconclusive results are not listed. Active and inactive are the calls of the source. The call rests on the fitted dose curve; in most records, active means well fitted inhibition curve with a large enough effect; inconclusive means small, poorly fitted or top-dose-only effect; inactive means flat fitted curve, though single readings scatter.
Columns and labels:
KB-3-1 = test: Cytotoxic Profiling of Annotated Libraries Using Quantitative High-Throughput Screening (AID 1296008); conditions: Five cell lines viability, CellTiter-Glo ATP luminescence, 48-72 h; max response: stronger effect = lower value; on max response: on the % scale 0 is the no-effect control and ±100 the full control effect
How it was run: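 Cells exposed to compounds for 48 or 72 hr at 37 degrees Celsius. Viability read as ATP-coupled luminescence with CellTiter-Glo after 10 min at room temperature.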

TAB113 = test: qHTS profiling for inhibitors of Plasmodium falciparum proliferation (AID 504749); conditions: P. falciparum in erythrocytes, SYBR Green DNA, 72 h; series mostly up to 28.7 µM
How it was run: (§1)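 Readout was DNA-dye fluorescence from lysed cultures, ex 485/em 535 nm. Parasitized red cells had grown 72 h with compound; data scaled between 0.29 uM artemisinin and DMSO wells and corrected using vehicle-only plates.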

TAB165 = test: as above; conditions: P. falciparum in erythrocytes, SYBR Green DNA, 72 h; series mostly up to 28.7 µM
How it was run: as §1

W2 = test: as above; conditions: P. falciparum in erythrocytes, SYBR Green DNA, 72 h; series mostly up to 28.7 µM
How it was run: as §1
Further: nearly all actives have a fitted effect of over 60% in size.
Potency means the concentration at half of the fitted maximal effect.

CC(C)C(=O)OCC(=O)[C@@]12O[C@H](C3CCCCC3)O[C@@H]1C[C@H]1[C@@H]3CCC4=CC(=O)C=C[C@]4(C)[C@H]3[C@@H](O)C[C@@]12C
inactive: max response (KB-3-1) -5.72%

CCOC(=O)C1=CC2(CC)CCCN3CCc4c(n1c1ccccc41)C32 (stereo not drawn)
active: Potency (TAB113) 11200 nM | Potency (TAB165) 7940 nM

CCCCCCCCCCCC[n+]1ccc2ccccc2c1
active: Potency (TAB113) 1000 nM | Potency (TAB165) 891 nM | Potency (W2) 301 nM | Potency (KB-3-1) 14600 nM

O=S(=O)(O)O
inactive: Potency (TAB113) | Potency (TAB165) | Potency (W2) | max response (KB-3-1) 5.37%

CCCCCCCCCCCCCCCC(=O)OCC(COC(=O)CCCCCCCCCCCCCCC)OC(=O)CCCCCCCCCCCCCCC
inactive: Potency (TAB113) | Potency (TAB165) | Potency (W2)

CCCCC(=O)O[C@]1(C(=O)CO)[C@H](C)C[C@H]2[C@@H]3CCC4=CC(=O)C=C[C@]4(C)[C@@]3(F)[C@@H](O)C[C@@]21C
active: Potency (W2) 13500 nM
inactive: Potency (TAB113) | max response (KB-3-1) 32.2%

CCC(=O)NCCC1CCc2ccc3c(c21)CCO3 (stereo not drawn)
inactive: Potency (TAB113) | Potency (TAB165) | Potency (W2) | max response (KB-3-1) -7.29%

CC(C(=O)O)c1ccc(N2Cc3ccccc3C2=O)cc1 (stereo not drawn)
inactive: Potency (TAB113) | Potency (TAB165) | Potency (W2) | max response (KB-3-1) -24.5%

C[C@]12CCC(=O)C=C1CC[C@@H]1[C@@H]2[C@@H](O)C[C@@]2(C)[C@H]1CC[C@]2(O)C(=O)COP(=O)(O)O
inactive: Potency (TAB113) | Potency (TAB165) | Potency (W2) | max response (KB-3-1) 13.4%

CCCCCCCCCCCCCC[n+]1ccc(C)cc1
active: Potency (TAB113) 3980 nM | Potency (TAB165) 3980 nM | Potency (W2) 1690 nM | Potency (KB-3-1) 18400 nM

CC(C)(C)C(=O)OCOC(=O)[C@@H]1N2C(=O)[C@@H](N=CN3CCCCCC3)[C@H]2SC1(C)C
inactive: Potency (TAB113) | Potency (TAB165)

O=C1C(=O)c2ncccc2-c2cccnc21
active: Potency (TAB113) 1780 nM | Potency (TAB165) 794 nM | Potency (W2) 1070 nM | Potency (KB-3-1) 4610 nM

CCCCC(C)(O)C/C=C/[C@H]1[C@H](O)CC(=O)[C@@H]1CCCCCCC(=O)OC (stereo partly drawn)
inactive: Potency (TAB113) | Potency (TAB165)

CC[N+](C)(C)Cc1ccccc1Br
inactive: Potency (TAB113) | Potency (TAB165) | Potency (W2)

CO[C@H](C(=O)[C@@H](O)[C@@H](C)O)C1Cc2cc3cc(O[C@H]4C[C@@H](O[C@H]5C[C@@H](O)[C@H](O)[C@@H](C)O5)[C@@H](O)[C@@H](C)O4)c(C)c(O)c3c(O)c2C(=O)[C@H]1O[C@H]1C[C@@H](O[C@H]2C[C@@H](O[C@H]3C[C@](C)(O)[C@H](O)[C@@H](C)O3)[C@H](O)[C@@H](C)O2)[C@H](O)[C@@H](C)O1 (stereo partly drawn)
active: Potency (TAB113) 89.1 nM | Potency (TAB165) 126 nM | Potency (W2) 169 nM | Potency (KB-3-1) 1160 nM
